Experimental findings from publication PMC7862700, “An all-to-all approach to the identification of sequence-specific readers for epigenetic DNA modifications on cytosine” are described below.

Common to all, as to assay: DAPPL (digital affinity profiling via proximity ligation, sequencing); 10 mM Tris-HCl pH 7.5, 50 mM NaCl, 1 mM DTT, 4% glycerol, room temperature, 30 min; GST-TFs on glutathione beads, 16-mer random dsDNA library, 0.1% formaldehyde crosslink after washing; high values mean tight binding
Holding throughout (details): protein: recombinant; tags: N-terminal GST; dsDNA, one strand shown

In one experiment the target is T1, FLI1 (Homo sapiens, UniProt Q01543 1-452).
T1 sequence: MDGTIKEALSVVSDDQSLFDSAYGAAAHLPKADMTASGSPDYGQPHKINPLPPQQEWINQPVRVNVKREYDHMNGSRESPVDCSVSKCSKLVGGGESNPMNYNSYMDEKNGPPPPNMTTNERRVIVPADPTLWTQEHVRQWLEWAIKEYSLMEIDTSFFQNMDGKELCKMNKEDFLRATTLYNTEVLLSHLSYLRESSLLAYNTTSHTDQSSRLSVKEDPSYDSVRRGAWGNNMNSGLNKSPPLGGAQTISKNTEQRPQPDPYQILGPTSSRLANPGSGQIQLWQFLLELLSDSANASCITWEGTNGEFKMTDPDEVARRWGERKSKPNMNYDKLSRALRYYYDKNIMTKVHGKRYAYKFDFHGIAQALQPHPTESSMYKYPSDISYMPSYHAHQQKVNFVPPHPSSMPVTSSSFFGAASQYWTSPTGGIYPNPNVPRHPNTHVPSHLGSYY
Put shortly:
(§1)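 Human transcription factors were made in yeast as GST fusions, captured on glutathione beads and barcoded with DNA. With a tag-only sample included, the pool was incubated with 200 nmole of a random double-stranded 16-mer DNA library in Tris/NaCl/DTT/glycerol buffer at room temperature for 30 min, then crosslinked with 0.1% formaldehyde after washing, ligated by proximity, amplified and sequenced. For binding signal, each hexamer's read frequency for a factor is divided by its frequency for the tag-only sample.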

In the next experiment the target is T2, ELK1 (Homo sapiens, UniProt P19419 1-428).
T2 sequence: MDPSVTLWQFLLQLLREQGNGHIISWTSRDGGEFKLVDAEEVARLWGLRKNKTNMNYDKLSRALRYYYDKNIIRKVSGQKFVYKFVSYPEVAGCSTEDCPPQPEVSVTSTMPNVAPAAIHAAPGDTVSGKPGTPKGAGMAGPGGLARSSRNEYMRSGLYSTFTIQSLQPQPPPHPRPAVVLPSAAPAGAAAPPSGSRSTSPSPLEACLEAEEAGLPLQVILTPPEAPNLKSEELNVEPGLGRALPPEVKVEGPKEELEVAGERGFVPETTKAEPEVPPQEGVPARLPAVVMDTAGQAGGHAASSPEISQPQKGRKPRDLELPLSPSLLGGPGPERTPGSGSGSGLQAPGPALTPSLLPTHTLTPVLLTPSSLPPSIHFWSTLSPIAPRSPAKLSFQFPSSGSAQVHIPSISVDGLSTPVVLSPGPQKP
Put shortly:
as §1

The target of another experiment is T3, GABPA (Homo sapiens, UniProt Q06546 1-454).
T3 sequence: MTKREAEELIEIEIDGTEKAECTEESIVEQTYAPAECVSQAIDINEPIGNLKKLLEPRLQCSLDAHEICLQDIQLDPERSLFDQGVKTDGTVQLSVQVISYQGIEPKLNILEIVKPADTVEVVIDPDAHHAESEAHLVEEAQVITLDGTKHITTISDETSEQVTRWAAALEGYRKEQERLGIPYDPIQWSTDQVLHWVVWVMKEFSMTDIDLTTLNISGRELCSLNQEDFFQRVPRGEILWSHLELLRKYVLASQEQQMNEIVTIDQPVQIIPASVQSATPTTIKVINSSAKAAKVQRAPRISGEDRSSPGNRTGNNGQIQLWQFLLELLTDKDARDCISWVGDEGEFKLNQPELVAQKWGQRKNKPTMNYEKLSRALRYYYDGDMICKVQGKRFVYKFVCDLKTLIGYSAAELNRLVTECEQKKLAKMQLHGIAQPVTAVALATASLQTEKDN
Put shortly:
as §1

Another experiment addresses ELF1 (Homo sapiens, UniProt P32519 1-619). Put shortly: as §1
Another experiment deals with T4, EHF (Homo sapiens, UniProt Q9NZC4 1-300).
T4 sequence: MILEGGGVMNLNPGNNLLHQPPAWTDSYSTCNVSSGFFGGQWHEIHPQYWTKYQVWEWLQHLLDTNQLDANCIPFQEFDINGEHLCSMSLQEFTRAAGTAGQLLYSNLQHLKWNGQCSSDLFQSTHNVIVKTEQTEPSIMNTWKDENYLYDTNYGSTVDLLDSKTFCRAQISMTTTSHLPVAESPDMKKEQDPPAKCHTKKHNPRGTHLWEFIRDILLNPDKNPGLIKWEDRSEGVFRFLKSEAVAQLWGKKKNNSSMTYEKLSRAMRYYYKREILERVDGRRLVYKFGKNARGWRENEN
The method in brief: as §1

Another experiment deals with T5, SPIC (Homo sapiens, UniProt Q8N5J4 1-248).
T5 sequence: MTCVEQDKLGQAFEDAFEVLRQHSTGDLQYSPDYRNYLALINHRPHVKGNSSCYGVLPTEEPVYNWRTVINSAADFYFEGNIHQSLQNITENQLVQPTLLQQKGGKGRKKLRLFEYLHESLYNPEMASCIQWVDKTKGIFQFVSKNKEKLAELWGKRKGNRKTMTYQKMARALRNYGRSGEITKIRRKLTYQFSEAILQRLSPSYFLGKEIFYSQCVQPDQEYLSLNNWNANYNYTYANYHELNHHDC
Put shortly:
as §1

The target in another experiment is ELF4 (Homo sapiens, UniProt Q99607 1-663). The method in brief: as §1
ELF4, sequence (Q99607 whole entry): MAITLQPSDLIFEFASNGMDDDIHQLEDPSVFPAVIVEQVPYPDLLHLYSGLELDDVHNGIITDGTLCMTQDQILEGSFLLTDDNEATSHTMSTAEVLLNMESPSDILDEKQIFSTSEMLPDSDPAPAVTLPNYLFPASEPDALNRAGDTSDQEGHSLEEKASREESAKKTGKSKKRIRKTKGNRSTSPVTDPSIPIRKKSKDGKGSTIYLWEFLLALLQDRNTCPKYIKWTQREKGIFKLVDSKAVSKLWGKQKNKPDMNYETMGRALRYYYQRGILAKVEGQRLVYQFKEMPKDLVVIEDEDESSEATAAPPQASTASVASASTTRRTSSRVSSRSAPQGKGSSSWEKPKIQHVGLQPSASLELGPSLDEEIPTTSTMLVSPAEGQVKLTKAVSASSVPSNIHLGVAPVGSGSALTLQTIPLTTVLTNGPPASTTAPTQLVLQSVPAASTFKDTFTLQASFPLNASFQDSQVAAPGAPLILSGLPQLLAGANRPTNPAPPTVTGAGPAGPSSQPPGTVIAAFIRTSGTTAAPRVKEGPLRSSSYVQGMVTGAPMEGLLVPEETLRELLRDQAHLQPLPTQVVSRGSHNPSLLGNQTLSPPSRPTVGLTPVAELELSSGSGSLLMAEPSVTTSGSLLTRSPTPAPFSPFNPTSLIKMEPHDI
A further experiment addresses T6, ELK4 (Homo sapiens, UniProt P28324-2 1-405).
T6 sequence: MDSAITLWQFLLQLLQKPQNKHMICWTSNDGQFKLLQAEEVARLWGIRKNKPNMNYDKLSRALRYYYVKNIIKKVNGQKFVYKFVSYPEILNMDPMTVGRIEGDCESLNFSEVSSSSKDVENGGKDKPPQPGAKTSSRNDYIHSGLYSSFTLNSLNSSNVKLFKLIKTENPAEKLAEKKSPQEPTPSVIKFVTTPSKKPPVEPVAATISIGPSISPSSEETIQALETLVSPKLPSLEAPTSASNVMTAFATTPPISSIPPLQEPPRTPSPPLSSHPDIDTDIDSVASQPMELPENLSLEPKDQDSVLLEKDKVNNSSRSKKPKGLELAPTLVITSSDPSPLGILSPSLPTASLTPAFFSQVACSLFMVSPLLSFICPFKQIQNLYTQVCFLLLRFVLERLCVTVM
The method in brief: as §1

A further experiment addresses T7, ETV2 (Homo sapiens, UniProt O00321 1-342).
T7 sequence: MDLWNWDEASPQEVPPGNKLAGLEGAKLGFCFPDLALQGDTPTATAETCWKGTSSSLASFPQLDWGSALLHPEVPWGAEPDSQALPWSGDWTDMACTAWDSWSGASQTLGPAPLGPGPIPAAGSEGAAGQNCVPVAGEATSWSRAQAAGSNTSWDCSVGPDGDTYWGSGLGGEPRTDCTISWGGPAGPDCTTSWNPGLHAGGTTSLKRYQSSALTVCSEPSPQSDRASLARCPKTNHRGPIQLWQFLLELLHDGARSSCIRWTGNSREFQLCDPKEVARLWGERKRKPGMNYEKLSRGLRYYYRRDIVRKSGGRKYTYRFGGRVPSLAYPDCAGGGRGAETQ
The method in brief:
as §1

For another experiment, the target named is T8, ELF3 (Homo sapiens, UniProt P78545 1-371).
T8 sequence: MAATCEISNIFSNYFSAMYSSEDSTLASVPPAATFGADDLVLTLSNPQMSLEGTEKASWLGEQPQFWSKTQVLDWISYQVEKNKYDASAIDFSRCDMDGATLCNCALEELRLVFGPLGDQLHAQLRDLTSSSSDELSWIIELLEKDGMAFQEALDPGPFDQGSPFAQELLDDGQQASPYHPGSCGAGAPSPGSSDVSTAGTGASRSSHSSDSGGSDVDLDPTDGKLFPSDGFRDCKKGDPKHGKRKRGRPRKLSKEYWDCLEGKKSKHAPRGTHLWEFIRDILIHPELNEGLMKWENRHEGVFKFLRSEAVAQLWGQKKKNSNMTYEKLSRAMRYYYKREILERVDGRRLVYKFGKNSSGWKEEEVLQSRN
Put shortly: as §1

In the next experiment the target is ETV1 (Homo sapiens, UniProt P50549 1-477). The method in brief:
as §1

In a further experiment the target is T9, ETS2 (Homo sapiens, UniProt P15036 1-469).
T9 sequence: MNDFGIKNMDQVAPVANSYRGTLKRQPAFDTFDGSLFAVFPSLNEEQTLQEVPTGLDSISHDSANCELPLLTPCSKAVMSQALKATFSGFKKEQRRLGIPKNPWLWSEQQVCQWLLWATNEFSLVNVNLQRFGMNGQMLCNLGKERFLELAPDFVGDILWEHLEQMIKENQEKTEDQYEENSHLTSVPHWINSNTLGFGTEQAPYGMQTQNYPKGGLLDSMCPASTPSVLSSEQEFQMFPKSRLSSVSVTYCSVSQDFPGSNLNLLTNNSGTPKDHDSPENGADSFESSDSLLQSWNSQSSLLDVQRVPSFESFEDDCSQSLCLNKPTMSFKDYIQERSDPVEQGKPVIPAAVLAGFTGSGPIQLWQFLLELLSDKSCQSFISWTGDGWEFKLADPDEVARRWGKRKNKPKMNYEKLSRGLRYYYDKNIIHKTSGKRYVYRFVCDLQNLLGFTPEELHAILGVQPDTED
Put shortly: as §1

Another experiment has as its target T10, ETV7 (Homo sapiens, UniProt Q9Y603 1-341).
T10 sequence: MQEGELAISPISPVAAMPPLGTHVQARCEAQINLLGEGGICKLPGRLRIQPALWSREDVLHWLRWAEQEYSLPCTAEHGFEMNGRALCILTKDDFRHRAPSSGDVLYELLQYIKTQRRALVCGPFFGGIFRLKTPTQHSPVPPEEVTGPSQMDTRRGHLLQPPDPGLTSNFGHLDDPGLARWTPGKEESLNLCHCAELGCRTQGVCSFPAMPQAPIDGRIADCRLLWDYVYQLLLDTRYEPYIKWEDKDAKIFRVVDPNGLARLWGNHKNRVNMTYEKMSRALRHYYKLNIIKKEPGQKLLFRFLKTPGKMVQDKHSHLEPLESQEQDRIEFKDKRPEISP
Put shortly:
as §1

A further experiment addresses T11, ETV3 (Homo sapiens, UniProt P41162-2 1-143).
T11 sequence: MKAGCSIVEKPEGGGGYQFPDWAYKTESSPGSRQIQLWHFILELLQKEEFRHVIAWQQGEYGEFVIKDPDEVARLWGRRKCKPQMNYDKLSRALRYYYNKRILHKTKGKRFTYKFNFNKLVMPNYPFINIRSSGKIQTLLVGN
Put shortly: as §1

ETV1, sequence (P50549 whole entry): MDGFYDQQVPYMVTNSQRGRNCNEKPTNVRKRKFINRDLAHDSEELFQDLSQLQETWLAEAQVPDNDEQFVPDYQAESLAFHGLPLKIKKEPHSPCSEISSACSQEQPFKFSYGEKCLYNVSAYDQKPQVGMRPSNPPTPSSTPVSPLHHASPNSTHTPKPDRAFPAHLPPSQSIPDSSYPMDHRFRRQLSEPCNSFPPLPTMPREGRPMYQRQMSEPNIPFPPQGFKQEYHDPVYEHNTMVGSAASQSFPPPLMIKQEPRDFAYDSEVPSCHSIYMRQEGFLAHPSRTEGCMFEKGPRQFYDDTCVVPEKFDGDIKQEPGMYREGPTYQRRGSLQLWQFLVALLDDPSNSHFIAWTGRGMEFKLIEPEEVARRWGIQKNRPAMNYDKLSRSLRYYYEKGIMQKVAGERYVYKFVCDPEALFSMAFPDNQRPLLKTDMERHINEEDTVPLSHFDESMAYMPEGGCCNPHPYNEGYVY
ELF1, sequence (P32519 whole entry): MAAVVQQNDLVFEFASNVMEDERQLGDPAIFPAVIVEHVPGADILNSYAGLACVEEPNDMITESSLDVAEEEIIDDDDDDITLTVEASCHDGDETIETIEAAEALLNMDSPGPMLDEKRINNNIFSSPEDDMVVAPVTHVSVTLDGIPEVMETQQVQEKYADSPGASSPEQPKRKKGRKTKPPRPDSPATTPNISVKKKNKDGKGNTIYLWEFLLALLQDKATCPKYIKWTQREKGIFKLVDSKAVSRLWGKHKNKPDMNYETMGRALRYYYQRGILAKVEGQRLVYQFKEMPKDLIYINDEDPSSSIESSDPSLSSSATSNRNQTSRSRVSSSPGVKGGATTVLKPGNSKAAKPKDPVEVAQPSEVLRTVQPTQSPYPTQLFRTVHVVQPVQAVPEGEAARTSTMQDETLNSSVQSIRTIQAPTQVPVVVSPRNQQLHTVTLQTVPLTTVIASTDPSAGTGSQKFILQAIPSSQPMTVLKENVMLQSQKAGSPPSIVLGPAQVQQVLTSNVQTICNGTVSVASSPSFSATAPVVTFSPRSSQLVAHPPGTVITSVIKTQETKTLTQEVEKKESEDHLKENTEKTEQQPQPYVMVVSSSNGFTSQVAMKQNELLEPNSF

As to AGCTGA, the binding signal is 1.02 fold enrichment (6-mer frequency, TF over GST control) in the experiment with FLI1; 1.07 fold enrichment (6-mer frequency, TF over GST control) with ELK1; 1.01 fold enrichment (6-mer frequency, TF over GST control) with GABPA; 1.1 fold enrichment (6-mer frequency, TF over GST control) in the experiment with ELF1; 1.11 fold enrichment (6-mer frequency, TF over GST control) with EHF; 1.14 fold enrichment (6-mer frequency, TF over GST control) in the experiment with SPIC. For the same sequence, the binding signal with ELF4 is 1.01 fold enrichment (6-mer frequency, TF over GST control); with ELK4 it was 1.02 fold enrichment (6-mer frequency, TF over GST control); with ETV2, 1.08 fold enrichment (6-mer frequency, TF over GST control); with ELF3 it was 1.14 fold enrichment (6-mer frequency, TF over GST control); with ETV1, 1.08 fold enrichment (6-mer frequency, TF over GST control); with ETS2, 1.04 fold enrichment (6-mer frequency, TF over GST control). For the same sequence, the binding signal in the experiment with ETV7 was 1.09 fold enrichment (6-mer frequency, TF over GST control); with ETV3 it was 1.05 fold enrichment (6-mer frequency, TF over GST control).
